# Experimental data taken from PubChem BioAssay AID903 (National Center for Advancing Translational Sciences (NCATS), 2007).
# The whole screen tested about 55,000 compounds, of which about 340 (0.62%) were called active. About 3% were inconclusive and are not listed. Many of the other results were omitted from the sample, so actives are more common in it than they were. A number with no mark means an inactive call. Calls come from the whole dose curve; as a rule, active = well fitted cell-killing curve with a large enough effect; inconclusive = small, poorly fitted or top-dose-only effect; inactive = no such curve, though single readings can be large or run the other way.
# Test: qHTS Screen for Compounds that Selectively Target Cancer Cells with p53 Mutations: Cytotoxicity of p53 Null Cells at the Permissive Temperature; note: nearly all actives have a fitted effect of over 55% in size;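 for activity change, negative = cytotoxicity: 0% = DMSO only and -100% = full killing by 100 µM tamoxifen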
# Settings: H1299-neo p53 null cells, ATP luminescence, 24 h, 32C; series mostly up to 46.1 µM; activity change, negative = cytotoxicity: at the top concentration
# From the text: NIH Chemical Genomics Center [NCGC] NIH Molecular Libraries Screening Centers Network [MLSCN] MLSCN Grant: 1 X01 MH079844-01 Assay Submitter (PI): Dr. SUN, YI, University of Michigan NCGC Assay Overview: Synthetic Lethal Screen for Compounds to Kill Cancer Cells with p53 Mutation. Tumor suppressor gene p53 serves as a major cellular barrier against tumorigenesis. […] The goal of this screening is to identify small molecule probes that selectively kill cancer cells with mutations in p53. This screening was carried out using two lines of H1299 lung cancer cells. The H1299-p53 A138V line express a temperature sensitive p53 mutant (p53ts) in which the mutant p53 protein (A138V) is in the mutant confirmation when grown at 39C (the nonpermissive temperature) and in the wild type conformation when grown at 32C (the permissive temperature). A H1299-neo line (p53 null) grown at both 39C and 32C were used as counter-screens to filter out false positive associated with temperature shifting. The small molecular compounds that selectively target mutant p53-containing cancer cells were selected as candidate probes for further study. A cytotoxicity assay based on the measurement of ATP contents in cells was used in this screen. Concentration-responses of all the compounds in the library collection were determined in qHTS using the cell lines and temperature conditions as above.
# NCGC Assay Protocol Summary: Both the H1299-p53A138V and H1299-neo cell lines were provided by Dr.Yi Sun, a PI at the University Michigan. The cells were maintained and cultured at 37C. The resuspended frozen cells were used to plate the cells in the 1536-well assay plates at a density of 600 cells per well in 5 ul medium. The assay plates with the cells were incubated at 37C for 16 to 30 hours before the experiments. The library compounds in DMSO solution were added to the cells in assay plates and incubated 24 hours at 39C (for mutant p53 conformation) or 32C (for normal p53 conformation as control). An ATP_lite assay kit (PerkinElmer) was used to determine the cell viability. Tomaxifen (100uM) was used as the positive control for cell killing. Data were normalized to the controls for basal activity (DMSO only) and 100% killing (100uM tamoxifen). AC50 values were determined from concentration-response data modeled with the standard Hill equation. P53 assay protocol: 1. Reagent; 5 uL H1299-p53A138V or H1299-neo cell cells/well 2. Time; overnight; 37C incubation 3. Compounds; 23 nL; 5.9 nM to 46 uM 4. Controls; 23 nL; Tamoxifen 100 uM 5. Time; 24 hr; 32C incubation 6. Reagent; 3 uL; ATP_Lite reagent 7. Time; 20 min; Room Temperature 8. Detection; Luminescence; Viewlux plate reader Keywords: p53, synthetic lethal, cancer, cell viability, cytotoxicity, H1299 cell line, luminescence, MLSMR, MLSCN, NIH Roadmap, qHTS, NCGC
# Potency is the fitted concentration of half-maximal effect.
Structure (SMILES),Potency,"activity change, negative = cytotoxicity"
Cn1cc(/C=C/c2nc3ccccc3c(=O)n2-c2ccccc2)c2ccccc21,,-4.84%
CCCCOc1ccc(C(=O)N2CC(=O)Nc3ccc(Br)cc3C2c2ccc(F)cc2)cc1 (stereo not given),,38.6%
CC(C)Oc1ccc(NC(=O)c2cc3ccccc3o2)cc1,10 µM (active),
Cc1ccc(Cn2c(C)c3cnn(CC(=O)N4CCC5(CC4)OCCO5)c(=O)c3c2C)cc1,,15%
CC(C)(C)c1ccc(S(=O)(=O)Nc2ccc(O)c(Sc3nc4ccccc4s3)c2)cc1,,42.8%
